High-throughput results (PubChem)
Only some compounds are listed: those with a hit (about 4% of all), similar ones and a draw of the others.
Mtb betalactam: beta-lactam sensitization of Mtb H37Rv. M. tuberculosis H37Rv growth with meropenem, percent inhibition. inhibition, % at 25 µM. 0.27% of 330,000 active; call rule not given here;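 note: growth measured after seven days incubation then overnight dye step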
Rv3671c protease: inhibits the M. tuberculosis serine protease Rv3671c. P9WHR9. AID 2606. inhibition, % at 5.96 µM. 0.048% of 320,000 active; in the data active = inhibition above about 38%;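 note: extracellular domain of Rv3671c used as enzyme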
Target sequence (P9WHR9 whole entry, looked up, the tested form may be a part): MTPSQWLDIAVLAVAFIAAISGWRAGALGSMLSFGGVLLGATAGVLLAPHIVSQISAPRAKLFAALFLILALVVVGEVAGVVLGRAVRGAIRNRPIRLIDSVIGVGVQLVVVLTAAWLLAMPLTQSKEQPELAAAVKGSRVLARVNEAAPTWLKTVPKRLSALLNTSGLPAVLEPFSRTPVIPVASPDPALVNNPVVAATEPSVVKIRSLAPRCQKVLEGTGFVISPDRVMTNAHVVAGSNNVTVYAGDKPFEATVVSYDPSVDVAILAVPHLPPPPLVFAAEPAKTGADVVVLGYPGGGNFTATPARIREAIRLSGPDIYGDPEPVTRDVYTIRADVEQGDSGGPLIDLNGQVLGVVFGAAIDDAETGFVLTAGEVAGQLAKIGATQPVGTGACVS
GDH-TPI inh: inhibits GDH-TPI coupling enzymes, artifact for Mtb FBA screen; inhibition, % at 4.8 µM; 1.2% of 360,000 active; GDH-TPI coupled enzyme counterscreen, NADH absorbance; AID 588335; in the data active = inhibition above about 30%
Mtb FBA inh: inhibitors of M. tuberculosis fructose-bisphosphate aldolase | AID 588726 | purified M. tuberculosis FBA, fluorescence read-out | 2.3% of 360,000 active | inhibition, % at 1 µM; in the data active = inhibition above about 27%
Mtb UGM inh: blocks M. tuberculosis UGM enzyme; 0.06% of 320,000 active; purified UGM, fluorescence polarization probe displacement; inhibition, % at 10 µM; P9WIQ1; in the data active = inhibition above about 10%, passing the limit was not always enough; inconclusive = no clear call, values can overlap the other calls
RecA intein inh: Mtb RecA intein splicing inhibition; cell-free RecA intein splicing, fluorescence; 0.75% of 290,000 active; P9WHJ3; inhibition, % (test concentration not listed); in the data active = inhibition above about 30%; inconclusive = no clear call, values can overlap the other calls
A number is an active result; 0 = inactive; ? = inconclusive; - = not tested or not shown; + = active, no number.

SMILES	Mtb betalactam	Rv3671c protease	GDH-TPI inh	Mtb FBA inh	Mtb UGM inh	RecA intein inh
Cn1c2ccccc2c(=O)c2cc(NCCCN3CCOCC3)ccc21	0	0	0	+	0	-
CC1CCCN(C(=O)c2ccc(-c3ccccc3Cl)o2)C1 (stereo not given)	0	0	0	0	0	0
CCOC(=O)c1oc2nc(CC(C)C)c3c(c2c1N)CCCC3	0	0	0	137.1	0	-
CN(Cc1ccccn1)C(=O)c1cc(COc2ccc(F)c(F)c2)on1	-	-	0	0	-	-
CC[n+]1c(/C=C2\C=C(C)CC(C)(C)C2)sc2ccccc21	0	0	0	0	0	47
O=C(CS(=O)(=O)c1cn(CC(=O)N2CCOCC2)c2ccccc12)Nc1ccccc1F	0	0	0	0	0	0
CSc1nc(-c2ccco2)nn1C(=O)c1cccs1	0	0	0	0	0	31.8
Cc1ccccc1NC(=O)C1CCCN1/C=C/C(=O)C(F)(F)F (stereo not given)	0	0	0	0	0	0
CC(=O)c1c(C)[nH]c(C(=O)OCC(=O)Nc2nnc(-c3ccccc3)o2)c1C	-	0	0	0	0	-
N=c1c(C(=O)NC2CCCC2)cc2c(=O)n3ccccc3nc2n1CCCN1CCOCC1	0	0	0	157.9	0	0
C=CCc1cc(/C=C2/NC(=O)N(CC(=O)OC)C2=O)cc(OC)c1O	0	0	32	0	0	0
O=C(O)c1ccc(/C=N/Nc2nc3ccccc3[nH]2)cc1	0	0	75.3	0	0	0
COc1ccc(N2C(=O)c3ccccc3C2=O)cc1	0	0	0	0	0	0
COCCNc1nc(Oc2ccccc2)c2sccc2n1	-	-	0	0	-	-
CCNC(=S)N/N=C/c1ccc(OCc2ccc(C(=O)OC)cc2)cc1	0	0	32.9	0	0	0
Cc1cc(NC(=O)C2CCCCC2C(=O)O)ccc1NC(=O)c1ccccc1 (stereo not given)	0	0	0	0	0	0
CCc1nc2ccc(C(=O)N(C)CCN(C)C)cn2c1N(C)Cc1cc2ccccc2s1	-	-	0	0	-	-
COc1ccc(Cn2c(N)c(C#N)c3nc4ccccc4nc32)cc1	0	0	0	179	0	0
Cn1c(/C=C/c2ccc(Cl)cc2)nc2ccccc2c1=O	-	0	37.1	0	0	0
COc1cc(S(=O)(=O)N2CCOCC2)cc(C(=O)OCC(=O)NCc2ccco2)c1OC	0	0	0	0	0	-
CCOC(=O)Cn1cc(/C=N/NC(=O)c2ccc(C#N)cc2F)c2ccccc21	0	0	34	0	0	0
Cn1c(=O)c2cc(NC(=O)CC(C)(C)C)ccc2n1-c1ccccc1F	-	-	0	174	-	-
C/C(=N\NC(=O)CSc1nc(C)cc(C)n1)c1ccc([N+](=O)[O-])cc1	0	0	0	0	0	0
COc1ccccc1-c1cc(C(=O)N/N=C/c2ccc(C)o2)c2ccccc2n1	-	-	49	0	-	0
CCCCN1C(=O)C(=O)c2cc(Cl)ccc21	0	0	0	0	0	-
SMILES	Mtb betalactam	Rv3671c protease	GDH-TPI inh	Mtb FBA inh	Mtb UGM inh	RecA intein inh
CCCOc1ccc2c(C)c(CC(=O)OC)c(=O)oc2c1	0	0	0	121	0	0
CCn1c(C)cc2c(c1=O)C(c1ccncc1)C(C#N)=C(N)O2 (stereo not given)	0	0	0	0	0	0
COc1ccc(/C=C/C(=O)NC(=S)NNC(=O)c2ccco2)cc1	0	0	41.2	0	0	0
N/C(Cc1cccc2ccccc12)=N\OC(=O)c1cccs1	0	0	-	-	0	33
Nc1ccc2c(c1)C(=O)N(CCCC(=O)O)C2=O	0	0	0	0	0	0
C/C(=N/NC(N)=S)c1cc2ccc(O)cc2oc1=O	0	0	0	129	0	0
CC(NC(=O)c1ccc(CS(C)(=O)=O)cc1)c1cccc2ccccc12 (stereo not given)	0	0	0	0	0	0
Nc1nc(NCCCN2CCOCC2)nc(NCc2ccccc2)c1[N+](=O)[O-]	0	0	50	0	0	0
Cc1sccc1/C=N/NC(=O)c1ccco1	0	0	0	0	0	0
COc1ccc2c(CN3CCN(c4ccccc4F)CC3)cc(=O)oc2c1	-	-	-	0	-	-
Cc1ccc(-c2ccc(/C=N\n3cnnc3)o2)c(Br)c1	0	0	45.3	0	0	0
